This is an account of results in PubChem BioAssay AID2685 (National Center for Advancing Translational Sciences (NCATS), 2010).

The whole screen tested about 320,000 compounds, of which about 2,100 (0.66%) were called active. Roughly 53% stayed inconclusive and do not appear here. This is one part of a sample in which actives are shown more often than they occur. The call rests on the fitted dose curve; in most records, active means well fitted inhibition curve with a large enough effect in the signal ratio, with a control signal flat (not every such curve was filed as active); inconclusive means small, poorly fitted or top-dose-only effect, or effect the other way, or a change in a side signal; inactive means flat fitted curve, though single readings scatter; the % refers to the signal ratio.
Potency means the concentration at half of the fitted maximal effect.

This experiment can be described thus: qHTS Assay for Lipid Storage Modulators in Drosophila S3 Cells.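 On cell number change: cells counted by Cell Tracker Red CMTPX staining in the red channel.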 On lipid storage change, negative = inhibition: on the % scale 0 is the no-effect control and ±100 the full control effect. Particulars: BODIPY lipid droplet fluorescence, 18-24 h, cells fed with added oleic acid; cell number change: measured here: cell count max response; series mostly up to 46.1 µM; lipid storage change, negative = inhibition: at the top concentration. In outline:
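Drosophila S3 cells loaded with oleic acid (400 uM, as added) and compounds at several concentrations; lipid droplets imaged by 488-nm laser-scanning cytometry, 500–530 nm intensity and object ratio to cell channel. Percent activity normalized to 20 uM Triacsin C.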
In general terms: Quantitative high-throughput screening tests each substance at several concentrations.
In the case of `O=C(Oc1ccc(Cl)c2cccnc12)N1CCCCCC1`, the “lipid storage change, negative = inhibition” value is 2.39% (inactive) and the cell number change came to 0.575%.

With `CN=C1SC(CC(=O)Nc2ccc(F)cc2F)C(=O)N1/N=C(\C)c1cccc(OCC(=O)O)c1` (stereo not drawn), the “lipid storage change, negative = inhibition” value was -8.34% (inactive) and the cell number change was found to be 5.65%.

Consider `COc1ccc(NC(=O)N2CCCC(CNS(=O)(=O)c3cccs3)C2)c(C)c1` (stereo not drawn), for which the result was inactive and the cell number change was -5.03%.

Regarding `C=CCn1cccc(C(=O)Nc2ccc(SC)cc2)c1=O`, the Potency was 4.11 µM (active) and the cell number change was 16.6%.

Consider `CCOC(=O)C1CCCCN1Cc1ccc(F)c(Br)c1` (stereo not drawn), for which the call was inactive and the cell number change was -23.6%.

Regarding `O=P(O)(OCc1ccccc1)OCc1ccccc1`, the result was inactive and the cell number change is 4.18%.

For the molecule `CC1(C)CC(=O)C=C(NCCc2ccc(S(N)(=O)=O)cc2)C1`, the Potency is 29.1 µM (active) and the cell number change is 7.43%.

In the case of `Cc1ccc(NC(=O)CSc2ccccc2NC(=O)c2ccccc2Cl)cc1Cl`, the result was inactive and the cell number change turned out to be 13.7%.

Turning to `O=C(Nc1nc(-c2cccs2)cs1)c1ccc([N+](=O)[O-])o1`, the Potency is 2.06 µM (active) and the cell number change was -9.47%.

`CC1CCc2sc(C(=O)NNC(=S)NCC3CCCO3)cc2C1` (stereo not drawn): the “lipid storage change, negative = inhibition” value was 7.7% (inactive) and the cell number change is 20%.

With `Cc1nnsc1C(=O)N1CCN(c2ccc(F)cc2)CC1`, the “lipid storage change, negative = inhibition” value was -2.21% (inactive) and the cell number change is 6.97%.

For the molecule `NC(=S)N/N=C\c1ccccc1OCc1ccccc1`, the “lipid storage change, negative = inhibition” value was 8.29% (inactive) and the cell number change was 0.634%.

With `CCS(=O)(=O)N1Cc2ccccc2CC1C(=O)Nc1ccc(NC(C)=O)cc1` (stereo not drawn), the call was inactive.

As to `CC(=O)N(Cc1cccnc1)Cc1cc2ccc(C)cc2[nH]c1=O`, the “lipid storage change, negative = inhibition” value is 15.6% (inactive) and the cell number change came out at -7.01%.

Consider `C[C@H](NC(=O)OCc1ccccc1)c1nnc([C@H](C)NC(=O)OCc2ccccc2)o1`, for which the result was inactive and the cell number change is 2.65%.

Take `CC(=O)Nc1ccc(S(=O)(=O)Nc2nc3ccccc3s2)cc1`: the Potency is 23.1 µM (active) and the cell number change is -10.9%.

Take `COc1ccc(CN2C(=O)c3cccnc3C2=O)cc1S(=O)(=O)N(C)c1ccc(C)cc1`: the molecule was called inactive and the cell number change stood at 8.02%.

Consider `COC(=O)[C@H](CC(C)C)NC(=O)NC1CCCCC1C` (stereo partly drawn), for which the Potency was 25.9 µM (active) and the cell number change is -4.34%.

In the case of `COc1cc(NC(=S)NCc2cccnc2)cc(OC)c1`, the Potency is 5.8 µM (active) and the cell number change is -12.6%.

With `COC(=O)c1cn(NC(=O)c2ccncc2)c(=O)c2ccccc12`, the outcome was inactive and the cell number change is -18.7%.

As to `CC(Oc1cc2oc(=O)c3c(c2cc1Cl)CCC3)C(=O)NCCCN1CCOCC1` (stereo not drawn), the result was inactive and the cell number change is 14.5%.

On to `Cc1nc2c(C(=O)NCc3cccs3)cnn2c(C)c1Cc1ccccc1`, for which the “lipid storage change, negative = inhibition” value was 7.94% (inactive) and the cell number change was -10.7%.

With `CCc1ccc(NC(=O)CN(N=Nc2nonc2C)c2nonc2C)cc1`, the “lipid storage change, negative = inhibition” value was 0.106% (inactive).

As for `CCn1c(C)[n+](CC)c2ccc(S(=O)(=O)N(C)C)cc21`, the “lipid storage change, negative = inhibition” value was 2.28% (inactive) and the cell number change came out at 4.86%.

Take `O=C(Cn1cnc2c(cnn2-c2ccccc2)c1=O)N1CCOCC1`: the molecule was called inactive.

Regarding `O=C(CSC1=NS(=O)(=O)c2cc(F)ccc2N1)Nc1ccccc1F`, the outcome is “inactive [at 0.0737 µM]”.

Consider `CCCCN(C(=O)C1CCCC1)c1c(N)n(CCC)c(=O)[nH]c1=O`, for which the “lipid storage change, negative = inhibition” value was -1.72% (inactive) and the cell number change is 10.4%.

Consider `COc1ccc(OC)c(CNC(=O)C2CCCN(c3ncnc4c3nc3n4CCCCC3)C2)c1` (stereo not drawn), for which the Potency was 2.31 µM (active) and the cell number change was found to be -11.8%.

Take `COC(=O)c1cccc(C23CC4(C2)[C@H](CN(Cc2cccnc2)[C@@H]4c2ccccc2)C3c2ccc(Cl)nc2)c1` (stereo partly drawn): the “lipid storage change, negative = inhibition” value is 16.4% (inactive) and the cell number change turned out to be 17.9%.

In the case of `CCc1cccc(CC)c1NC(=O)COC(=O)CC1c2ccccc2CCN1S(=O)(=O)c1ccccc1` (stereo not drawn), the “lipid storage change, negative = inhibition” value is -0.415% (inactive) and the cell number change was 0.0752%.

Consider `CC(C)C(=O)N1CCN(c2ccccc2NC(=O)c2ccc([N+](=O)[O-])o2)CC1`, for which the “lipid storage change, negative = inhibition” value was -43.4% (inactive) and the cell number change was found to be -10.5%.

`CN(C(=O)COc1ccccc1)C1CCS(=O)(=O)C1` (stereo not drawn): the “lipid storage change, negative = inhibition” value was -9.62% (inactive) and the cell number change was -15.6%.

With `CCc1ccc(CN(C)C(=O)c2cc(=O)c3ccccc3o2)cc1`, the call was inactive.

As to `O=C(c1ccc(Cl)cc1)N1CCN(c2ccc(F)cc2)CC1`, the “lipid storage change, negative = inhibition” value was 8.11% (inactive) and the cell number change turned out to be -2.3%.

`Cc1cc(C)cc(NC(=O)CSc2ncc(S(=O)(=O)c3ccccc3)c(=O)[nH]2)c1`: the “lipid storage change, negative = inhibition” value was 6.14% (inactive) and the cell number change is 4.62%.

With `COC(=O)CC1NCCNC1=O` (stereo not drawn), the Potency was 0.0326 µM (active) and the cell number change is -8.44%.

Regarding `CCCCNc1c(-c2cccc(SC3CCCCC3)c2)nc2ccc(Cl)cn12`, the “lipid storage change, negative = inhibition” value is 2.09% (inactive) and the cell number change turned out to be 5.29%.

`CCCN1C(=O)C2C(C(=O)Nc3cccc(OC)c3)C3C=CC2(O3)C1C(=O)NC1CCCCC1` (stereo not drawn): the “lipid storage change, negative = inhibition” value is -3.79% (inactive) and the cell number change was determined as 1.47%.

`O=C(Cn1nnc2ccccc21)c1ccc([N+](=O)[O-])cc1`: the “lipid storage change, negative = inhibition” value is 1.88% (inactive) and the cell number change was found to be 9.12%.

For the molecule `CCCCCCCc1c(O)nc(SCCN2CCOCC2)[nH]c1=O`, the “lipid storage change, negative = inhibition” value was 15% (inactive) and the cell number change is 2%.

As to `OCCNc1nc(NCc2ccccc2)c2ccccc2n1`, the “lipid storage change, negative = inhibition” value was -19.2% (inactive) and the cell number change was determined as -3.37%.

In the case of `O=C(/C=C/c1ccco1)N(Cc1ccccc1F)C1CCS(=O)(=O)C1` (stereo not drawn), the “lipid storage change, negative = inhibition” value was 23.1% (inactive) and the cell number change is 19.4%.

Turning to `COc1nn(-c2ccccc2)c(=O)c(Cl)c1Cl`, the Potency was 11.6 µM (active) and the cell number change is -20%.

Turning to `Cc1cc(N2CCN(S(=O)(=O)Cc3ccccc3)CC2)n2ncnc2n1`, the outcome was inactive.

Take `Cc1cccn2c(=O)c(/C=C(\C#N)S(=O)(=O)c3ccccc3)c(Oc3ccc(Cl)cc3)nc12`: the “lipid storage change, negative = inhibition” value was 2.66% (inactive) and the cell number change turned out to be -10.2%.

In the case of `COCCCNC(NC(=O)c1ccc(Cl)cc1)C(Cl)(Cl)Cl` (stereo not drawn), the “lipid storage change, negative = inhibition” value is -10.7% (inactive) and the cell number change was 18.7%.

As to `O=S(=O)(N/N=C/c1cn(Cc2ccccc2)c2ccccc12)c1ccccc1`, the “lipid storage change, negative = inhibition” value is -12% (inactive) and the cell number change worked out at -19.2%.
